# Results as given in PubChem BioAssay AID624405 (Broad Institute, 2012).
# About 250 (13%) of roughly 1,900 compounds were called active. Inconclusive results (about 4%) are left out.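 How the source made its calls: active means fitted curve reaches 40% rescue activity at or below the top valid dose, in every test run; inconclusive means test runs disagree, some active and some inactive; inactive means every run misses the threshold or moves the wrong way.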 The list is a sample of the results. Results with a measured potency or affinity are listed apart.
# Test: suppressors of statin myotoxicity in myotubes, dose response, cell-based, C2C12 myotubes, ATP luminescence, cherry pick (AID 624405);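 further: myotubes are challenged with simvastatin at 10 µM to lower ATP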
# Settings: C2C12 myotubes + simvastatin, 48 h, scaled: DMSO wells 0, geranylgeraniol wells 100; series mostly up to 19.5 µM
row,SMILES,outcome
1,Cc1cccc(NS(=O)(=O)c2ccc(-n3cccn3)cc2)c1C,inactive
2,COc1ccc(NC(=O)CC2C(=O)NCCN2C(=O)c2ccc(Cl)cc2)cc1 (configuration not stated),inactive
3,C[C@H]1CN([C@@H](C)CO)C(=O)Cc2cc(NS(=O)(=O)c3cn(C)cn3)ccc2O[C@H]1CN(C)Cc1ccc(Cl)c(Cl)c1,inactive
4,C[C@H]1CN([C@@H](C)CO)S(=O)(=O)c2ccc(C#Cc3ccccc3)cc2O[C@@H]1CN(C)C(=O)Cc1ccccn1,inactive
5,C[C@H]1CN([C@@H](C)CO)S(=O)(=O)c2ccc(Br)cc2O[C@@H]1CN(C)S(=O)(=O)c1ccc(F)cc1,inactive
6,C[C@H](CO)N1C[C@H](C)[C@@H](CN(C)S(=O)(=O)c2ccc(F)cc2)Oc2cc(Br)ccc2S1(=O)=O,inactive
7,C[C@H](CO)N1C[C@H](C)[C@H](CN(C)C(=O)Nc2cc(F)ccc2F)Oc2cc(C#CC3CC3)ccc2S1(=O)=O,inactive
8,COc1ccc(C#Cc2ccc3c(c2)O[C@H](CN(C)C(=O)Nc2cccc(OC)c2)[C@H](C)CN([C@@H](C)CO)S3(=O)=O)cc1,inactive
9,COc1ccc(C#Cc2ccc3c(c2)O[C@H](CN(C)C(=O)Nc2cccc(OC)c2)[C@H](C)CN([C@H](C)CO)S3(=O)=O)cc1,inactive
10,O=c1oc2cc(OCc3ccc(F)cc3F)ccc2cc1-c1ccccn1,inactive
11,CC(=O)C[C@@H](O)CC(=O)[C@@H]1OC(=O)CCCCCCc2ccccc21,inactive
12,Cc1ccc(NS(=O)(=O)c2ccc(-c3ccc(=O)[nH]n3)o2)cc1Cl,inactive
13,Cc1noc(C)c1S(=O)(=O)Nc1ccc2c(c1)C(=O)N([C@@H](C)CO)C[C@H](C)[C@H](CN(C)S(=O)(=O)c1ccc(Cl)cc1)OCCCC[C@@H](C)O2,inactive
14,O=C(CN1CCOCC1)N1CCN(c2nnc(-c3ccccc3)c3ccccc23)CC1,inactive
15,Nn1c(SCC(=O)Nc2ccc(S(=O)(=O)N3CCCC3)cc2)nnc1C(F)(F)F,inactive
16,CCOC(=O)c1ccn(-c2nc(-c3ccco3)cc(C(F)(F)F)n2)n1,inactive
17,CCn1c(SCC(=O)NCc2cccs2)nnc1-c1ccco1,inactive
18,Cc1occc1-c1nnc(SCC(=O)c2ccc(Cl)cc2)n1CC1CCCO1 (configuration not stated),inactive
19,O=C(CN1CCN(S(=O)(=O)c2ccc(Br)cc2)CC1)Nc1ccc2c(c1)OCCO2,inactive
20,Cc1cc(Cl)c(S(=O)(=O)Nc2ccc3c(c2)OCO3)cc1OCC(N)=O,inactive
21,C[C@@H]1CN([C@H](C)CO)C(=O)c2cccc(NC(=O)C3CCCCC3)c2O[C@@H]1CN(C)S(=O)(=O)c1ccc(Cl)cc1,inactive
22,Cc1ccc(C2C(=O)N(C3CCC(C)CC3)CC(=O)N2C2CCCC2)cc1 (configuration not stated),inactive
